Consider 82 compounds from PubChem BioAssay AID504707 (The Scripps Research Institute Molecular Screening Center, 2011).

In all, about 340,000 compounds went through this assay and about 280 (0.082%) were called active. The sample as a whole holds a higher share of actives than the screen did. A number with no mark means an inactive call.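 How the source made its calls: active means percent activation above the mean of all tested compounds plus 3 SD (cut at about 19% in these data); inactive means the rest.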

The target in the experiment is cAMP-dependent protein kinase type I-alpha regulatory subunit (Bos taurus) + cAMP-dependent protein kinase catalytic subunit beta (Mus musculus) (UniProt P00514+P68181). Nature of the experiment: compounds dissociating PKAc from R1A subunit – biochemical, fluorescence polarization, Cy5-IP20, bovine R1A, mouse PKAc, primary screen (AID 504707). The settings on record: PKA-R1A dissociation, at 11.4 µM, stronger effect = higher value, scaled: DMSO 0%, 113 µM cGMP 100%. For orientation: Fluorescence polarisation rises when a labelled molecule tumbles more slowly, as on binding a larger partner.
Take `COc1cccc(NC(=O)CN(C)C(=O)c2cc(Cl)nc3ccccc23)c1`: the activation is 9.02%.
For the compound `COc1ccc(-c2ccc(CN3C(C(C)C)C(=O)N(Cc4cn(CC5CCCCC5)nn4)CCS3(=O)=O)cc2)cn1` (configuration not stated), the activation was 6.26%.
Regarding `COc1ccc(S(=O)(=O)N2CCC(C(=O)NCCC(=O)Nc3ccccc3OC)CC2)cc1`, the activation was -8.6%.
`Cc1ccc2nc3c(cc(C(=O)NCCc4ccccc4)c(=N)n3CC3CCCO3)c(=O)n2c1` (configuration not stated): the activation was 20.5% (active).
As to `C[C@@H]1CCCCO[C@H](CN(C)Cc2ccccc2)[C@@H](C)CN([C@H](C)CO)C(=O)c2cc(NS(=O)(=O)c3ccc(Cl)cc3)ccc2O1`, the activation was -4.59%.
With `N#Cc1ccccc1CN1C(=O)S/C(=C/c2cccn2-c2cccc(C(=O)O)c2)C1=O`, the activation is 26.4% (active).
Next, `C[C@H]1CN([C@@H](C)CO)C(=O)CCCn2cc(nn2)CO[C@@H]1CN(C)S(=O)(=O)c1ccccc1C#N`: -3.32%; `N#CCCC(C#N)(c1cccnc1)N1CCOCC1` (configuration not stated): 9.19%; `Cn1c(CCN2CCN(c3ccccn3)CC2)nc2cc(NS(=O)(=O)c3ccc(F)cc3)ccc21`: -5.08%.
Next, `O=C1CC[C@@H](C(=O)N2CSC[C@@H]2C(=O)Nc2ccc(C(F)(F)F)cc2)N1`: 0.56%; `CC1CCCC(NC(=O)COC(=O)c2ccccc2C(=O)N(C)C2CCCCC2)C1C` (configuration not stated): 4.19%; `COCOCCn1cc(CN2CCS(=O)(=O)N(Cc3ccc(-c4ccccc4)cc3)C(CC(C)C)C2=O)nn1` (configuration not stated): -7.1%.
For `CN1CCN(S(=O)(=O)c2cccc(C(=O)Nc3sccc3C#N)c2)CC1` the value was -12.1%; for `COc1ccc(NC(=O)c2cc(=O)[nH]c3ccccc23)cc1S(=O)(=O)N1CCOCC1`, 3.45%; for `Cc1ccc(C(=O)OCC(=O)N2CC(C)CC(C)C2)cc1S(=O)(=O)N1CCCCC1` (configuration not stated), 2.86%.
Regarding `CN(C)C(CNC(=O)c1cccc(S(=O)(=O)N2CCc3ccccc3C2)c1)c1ccccc1` (configuration not stated), the activation is -0.91%.
For the compound `COc1ccc(C(=O)Nc2ccc(-n3nncc3C(C)(C)C)cc2)cc1`, the activation was -6.01%.
Turning to `CCOC(=O)c1cnc(SC)nc1Sc1ccc(Cl)cc1Cl`, the activation was -0.11%.
Turning to `C[C@H](CO)N1C[C@H](C)[C@@H](CN(C)C(=O)c2cccc(F)c2)Oc2cc(-c3cncnc3)ccc2S1(=O)=O`, the activation is 0.35%.
For `COc1ccccc1N1CC(C(=O)Nc2nnc(SCC(=O)NCC3CCCO3)s2)CC1=O` (configuration not stated), the activation is 0.23%.
For the compound `C[C@H]1CN([C@@H](C)CO)C(=O)CCCn2cc(nn2)CO[C@@H]1CN(C)C(=O)Nc1ccccc1`, the activation is -15.3%.
On to `CCN(c1ccc(NC(=O)COC(=O)CCc2nc3ccccc3n2-c2ccccc2)cc1)C(C)C`, for which the activation was -8.81%.
For `CC(Sc1ccc(S(=O)(=O)N2CCN(C)CC2)cn1)C(=O)NC1CCCC(C)C1C` (configuration not stated) the value was 1.21%; for `CCOC(=O)C1(O)CC(C)=NN1C(=O)c1cccc(Br)c1` (configuration not stated), -8.67%; for `Cc1cccc(S(=O)(=O)N(C)C[C@@H]2OCc3cnnn3CCCC(=O)N([C@H](C)CO)C[C@@H]2C)c1`, 1.99%.
On to `CC(=O)Nc1ccc2c3c(ccc([N+](=O)[O-])c13)CC2`, for which the activation is 1.42%.
On to `C#Cc1cc(N2CCN(C(=O)c3ccoc3)CC2)n2nc(-c3cccc(Cl)c3)cc2n1`, for which the activation is -0.28%.
In the case of `COc1ccc2c(c1)CCCO[C@]21O[C@H](CCO)C[C@H](O)[C@H]1O`, the activation is -17.7%.
Next, `CCN(CC)C(=O)C1=C(C)N(Cc2ccccc2)C(=O)C(CC(=O)NC(c2ccccc2)c2ccccc2)C1` (configuration not stated): -7.55%.
Next, `CC1=C(C(=O)N2CCOCC2)CC(CC(=O)NCCN2CCOCC2)C(=O)N1CCC1=CCCCC1` (configuration not stated): -5.53%.
For the compound `CC(C)NC(=O)Nc1ccc2c(c1)C(=O)N([C@H](C)CO)C[C@H](C)[C@@H](CN(C)Cc1ccc(C(F)(F)F)cc1)OCCCC[C@@H](C)O2`, the activation is 3.01%.
Regarding `Cn1ncc2c(NNC(=O)Cc3cccc4ccccc34)ncnc21`, the activation is -20.9%.
Turning to `O=C(CN1CCN(S(=O)(=O)c2ccc(Cl)s2)CC1)NCc1ccc(Cl)cc1`, the activation is 6.31%.
Next, `CCS(=O)(=O)N1Cc2ccccc2CC1C(=O)Nc1nc2ccc(F)cc2s1` (configuration not stated): 5.39%.
For the compound `CC1(c2cccc(Br)c2)NC(=O)N(CC(=O)NCCC2=CCCCC2)C1=O` (configuration not stated), the activation was -3.47%.
Consider `CC(C)n1ncc2c(C(=O)N3CCN(Cc4cccs4)CC3)cc(C3CC3)nc21`, for which the activation is 1.11%.
Regarding `CCOC(=O)c1cnn2c(SC)ncnc12`, the activation was 1.57%.
Next, `O=C(CCCN1C(=O)C(c2ccccc2)Oc2cccnc21)Nc1ccccc1Br` (configuration not stated): -1.04%; `CCCNC(=O)C1CC(=O)N(c2ccc(OCc3ccccc3)cc2)C1` (configuration not stated): 3.3%; `Cc1ccccc1NC(=O)Cc1nc(COC(=O)CNC(=O)c2ccc(Cl)cc2Cl)cs1`: 4.88%.
In the case of `CC(=O)Nc1ccc(C=CC(=O)c2ccc([N+](=O)[O-])cc2)cc1`, the activation is 4.15%.
`COc1ccc(N)cc1NC(=O)CN1CCOCC1`: the activation was 8.37%.
Next, `C[C@@H]1CN([C@H](C)CO)C(=O)CCCn2cc(nn2)CO[C@H]1CN(C)S(C)(=O)=O`: -6.01%.
As to `CC(OC(=O)c1cccnc1Cl)C(=O)NC1CCCCC1` (configuration not stated), the activation is 0.33%.
For `CC(C)CCNc1nc(N2CCCC2)c2c(c1C#N)CCN(C)C2` the value was 6.18%; for `COc1ccc(CN2CC(C(=O)NC3CCCCC3)CC2=O)cc1` (configuration not stated), 6.81%; for `OCC1OC(n2cnc3c(N4CCCC4)ncnc32)C(O)C1O` (configuration not stated), 2.45%.
`C[C@@H]1CN([C@H](C)CO)C(=O)CCCn2cc(nn2)CO[C@H]1CN(C)S(=O)(=O)c1ccc(Oc2ccccc2)nc1`: the activation was -8.71%.
With `COc1ccc(S(=O)(=O)N(C)C)cc1NC(=O)COC(=O)c1n[nH]c2ccccc12`, the activation is 0.55%.
For the compound `C#CCN(C[C@@H]1[C@@H](OC(=O)NC2CC2)[C@@H](OC(=O)NC2CC2)Cn2c(=O)ccc(=O)n21)S(=O)(=O)c1ccc(C)cc1`, the activation is -6.57%.
With `Cc1cccc(C(=O)C(O)(c2ccccc2)C2CCCCC2=O)c1` (configuration not stated), the activation was -0.27%.
As to `Nc1nonc1-n1nnc(C(=O)N/N=C/c2ccc(Cl)cc2)c1-c1ccc2c(c1)OCO2`, the activation is -7.77%.
With `Cc1ccn(C(CC(=O)c2ccc(Br)cc2)C(=O)O)n1` (configuration not stated), the activation was -7.77%.
Next, `COc1ccc(NC(=O)C[C@H]2C(=O)N(CCc3ccccc3)C[C@@H]2C)cc1`: -0.95%; `COc1ccc(CN2C(=O)C(CC(=O)NC3CCCCC3)CC(C(=O)N3CCOCC3)=C2C)cc1` (configuration not stated): 1.08%; `Cc1ccc(S(=O)(=O)N(CCc2ccccc2)c2ccc3c(c2)C2CC3CCN2C(=O)OCc2ccccc2)cc1` (configuration not stated): -0.4%.
Turning to `COCC(=O)N(C)C[C@H]1Oc2cc(Br)ccc2S(=O)(=O)N([C@H](C)CO)C[C@H]1C`, the activation was -4.65%.
Next, `C#CCN(C[C@H]1[C@H](OC(=O)NC2CCCC2)[C@H](OC(=O)NC2CCCC2)C[C@H]2C(=O)N(c3ccccc3)C(=O)[C@@H]12)S(=O)(=O)c1ccc(C)cc1`: 7.98%; `CC1=C(C(=O)N2CCOCC2)CC(CC(=O)NCc2cccc3ccccc23)C(=O)N1CCC1=CCCCC1` (configuration not stated): -16.2%.
For `Cc1cc(C)c(C#N)c(SCC(=O)NN2CC(=O)N(c3ccccc3F)CC2=O)n1` the value was -8.96%; for `O[C@H]1CN(Cc2cccs2)[C@@H](c2ccc(Cl)cc2)C[C@@H]1n1cc(C2CC2)nn1`, -6.87%.
Take `Cc1cc(/C=C2/SC(=O)N(CC(=O)N3CCCC3)C2=O)c(C)n1C`: the activation was -2.71%.
As for `CCc1cc(C(=O)N(CC)CC(=O)Nc2c(F)cccc2F)sc1C`, the activation was 2.41%.
Consider `Cc1cc(C)c2c(=O)n3c(nc2c1)C(CC(C)C)NC(=O)c1cc2ccccc2cc1-3` (configuration not stated), for which the activation was -8.23%.
As for `CN(Cc1c(F)cccc1Cl)C(=O)COC(=O)Cn1cnc2ccccc2c1=O`, the activation was 0.6%.
As to `C[C@@H]1CN([C@H](C)CO)S(=O)(=O)c2ccc(C#CC3CCCCC3)cc2O[C@H]1CN(C)C(=O)Cc1ccncc1`, the activation was -5.17%.
As for `CCN(CC)C(=O)C1=C(C)N(Cc2ccc(F)cc2)C(=O)C(CC(=O)NC2CCCC2)C1` (configuration not stated), the activation was 12.1%.
Take `COc1ccc(NC(=O)COC(=O)C2COc3ccccc3O2)cc1` (configuration not stated): the activation was 11.1%.
Regarding `CC1=C(C(=O)N(C)C)CC(CC(=O)NCCc2ccccn2)C(=O)N1CCC1=CCCCC1` (configuration not stated), the activation is 3.98%.
Next, `Cc1ccc([C@H]2N[C@]3(CCCN(Cc4ccccc4)C3=O)[C@H]3C(=O)N(Cc4ccccc4)C(=O)[C@@H]23)cc1`: 3.96%; `CC1C(=O)N(Cc2cn(CC3CCCCC3)nn2)CCS(=O)(=O)N1Cc1ccc(-c2cccc(N(C)C)c2)cc1` (configuration not stated): -4.48%; `Cc1ccc(S(=O)(=O)N2C[C@H]3C(=O)C[C@@H](c4cccc5ccccc45)N(S(=O)(=O)c4ccc(C)cc4)[C@H]3C[C@H]2c2ccc(Cl)cc2)cc1`: 1.48%.
As for `CCOC(=O)C=Cc1ccc(C(=O)OCC)[nH]1`, the activation was 1.4%.
As for `Cc1ccccc1N1CC(C(=O)Nc2nnc(SCCC3OCCO3)s2)CC1=O` (configuration not stated), the activation is -0.56%.
Consider `CCCn1nnnc1NCc1ccc(OC)cc1`, for which the activation is -2.85%.
With `Cc1ccc(S(=O)(=O)NN=C2CC(C)(C)CC(=O)C2(C)C)cc1`, the activation was -0.8%.
Turning to `Cc1ccc(NC(=O)COC(=O)CN2CCSC2=O)cc1F`, the activation was -5.13%.
For `Cn1nnnc1NCc1ccc(Cl)c(Cl)c1` the value was -9.38%; for `O=C(NCC(F)(F)F)c1ccc(S(=O)(=O)NCCc2ccc3c(c2)OCCO3)cc1`, -0.03%; for `CCc1noc(C)c1C(=O)OCC(=O)c1ccc(NC(=O)CC(C)C)cc1`, -17.9%.
Take `O=C(Nc1ccc(Cl)cn1)c1ccccc1-c1ccccc1`: the activation was -2.35%.
As for `CC1CCN(C(=O)CSc2nnc(-c3ccco3)n2N)CC1`, the activation is -3.33%.
